Sampled rows, rich in hits. Any-hit rate of the full collection: about 2.7%.
Nrf2 activator = qHTS of Nrf2 Activators; AID 624171, 2012; AREc32 ARE-luciferase reporter (MCF7-derived line), luminescence, 24 h; Potency, µM (doses to about 46.1 µM), for the others: top-dose activation, most hits filed as activators; 410,000 compounds, 0.31% hits; further: potency means the concentration at half of the fitted maximal effect; % of control where 0% means no effect; nearly all actives have a fitted effect of over 65% in size
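AREc32_Fluc, 1000 cells/well, OPTI-MEM + 5% FBS, o/n 37 deg C 5% CO2; 23 nL cpd by pin tool, 24 hr; Steady-Glo 30 min RT, luminescence.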
LDHA block = qHTS assay for inhibitors of human lactate dehydrogenase. 480,000 compounds, 0.15% hits. AID 1347041, 2019. L-lactate dehydrogenase A chain (Homo sapiens), P00338. activity change, % (values are at about 110 or 230 µM). purified LDHA, NADH/diaphorase-resazurin fluorescence; active compounds read low; in the data active means activity change below about -30%; inconclusive means mostly about -25% to -30%;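 further: plate controls were DMSO wells for no effect and wells without enzyme for full effect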
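Resorufin fluorescence (ex540/em590), read at 0 and 20 min after diaphorase/resazurin addition, reports the NADH left after a 5 min room-temperature reaction of 2 nM human LDH5 with 0.06 mM NADH and 0.2 mM pyruvate.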
IDH1 R132H inh = qHTS for Inhibitors of mutant isocitrate dehydrogenase 1 (IDH1): qHTS; Isocitrate dehydrogenase [NADP] cytoplasmic (Homo sapiens), O75874; IDH1-R132H enzyme, NADPH consumption, diaphorase/resazurin fluorescence; Potency, µM (titrated, usually from 76.6 µM), inactives show at the highest dose activity change, negative = inhibition, actives largely listed as inhibitors; 390,000 compounds, 0.093% hits; AID 602179, 2012; further: potency means the concentration at half of the fitted maximal effect; on the % scale 0 is the no-effect control and ±100 the full control effect; nearly all actives have a fitted effect of over 65% in size
Target sequence (O75874 whole entry R132H, stated change not applied): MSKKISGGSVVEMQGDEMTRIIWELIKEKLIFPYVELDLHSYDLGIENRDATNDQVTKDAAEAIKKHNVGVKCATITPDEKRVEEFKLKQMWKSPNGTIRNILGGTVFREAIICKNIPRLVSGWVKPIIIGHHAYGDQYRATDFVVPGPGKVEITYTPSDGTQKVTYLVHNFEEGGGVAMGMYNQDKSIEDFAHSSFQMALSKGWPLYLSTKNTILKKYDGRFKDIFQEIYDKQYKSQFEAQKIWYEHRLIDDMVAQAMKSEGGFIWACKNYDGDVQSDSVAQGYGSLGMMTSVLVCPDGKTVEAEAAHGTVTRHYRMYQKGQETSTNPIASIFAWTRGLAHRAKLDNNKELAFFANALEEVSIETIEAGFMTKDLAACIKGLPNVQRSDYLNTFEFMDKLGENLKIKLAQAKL
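IDH1-R132H (0.5 ug/mL) preincubated 30 min with compound, then NADPH (0.016 mM) and alpha-KG (2 mM) added; 80 min at RT, pH 7.5. Remaining NADPH coupled via diaphorase/resazurin to fluorescence (540/590 nm); concentration-response curves normalized to no-enzyme control.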
Nrf2 inh = Nrf2 qHTS screen for inhibitors; A549 ARE-Fluc reporter, luciferase luminescence, 18-24 h; Potency, µM (doses to about 46 µM), for inactives: at the top dose activity change, negative = inhibition, hits mostly inhibitors; 360,000 compounds, 2.1% hits; further: potency means the concentration at half of the fitted maximal effect; on the % scale 0 is the no-effect control and ±100 the full control effect; nearly all actives have a fitted effect of over 60% in size
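Reporter: ARE-Fluc in A549. Exposure: 18-24 h, 37 °C, 5% CO2, 5% FBS OPTI-MEM. Readouts: fluorescent cytotoxicity (CellTiter-Fluor), then luminescent Nrf2 signal after BugLite.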
12-LOX inh = Primary qHTS assay for inhibitors of human arachidonate 12S-lipoxygenase (ALOX12): Round 2 | purified 12hLO, xylenol orange hydroperoxide absorbance | Polyunsaturated fatty acid lipoxygenase ALOX12 (Homo sapiens), P18054 | Potency, µM (highest dose often 108 µM), without a hit: at the highest dose activity change, negative = inhibition, hits mostly inhibitors | 580,000 compounds, 1.1% hits; further: potency means the concentration at half of the fitted maximal effect; on the % scale 0 is the no-effect control and ±100 the full control effect
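Purified human 12hLO at 150 nM in 25 mM Hepes, 0.01% Triton X-100, pH 7.0, preincubated 15 min at room temperature with compound. Reaction started with 40 uM arachidonic acid, 30 min at room temperature. Hydroperoxide measured by Fe-xylenol orange, 573/405 nm absorbance ratio.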
A549 tox = Nrf2 qHTS screen for inhibitors: counterscreen for cytotoxicity; A549 ARE-Fluc cells, CellTiter-Fluor viability, 18-24 h; 390,000 compounds, 0.16% hits; Potency, µM (doses to about 46 µM), inactives show top-dose activity change, negative = cytotoxicity, usual class: inhibitors; further: potency means the concentration at half of the fitted maximal effect; on the % scale 0 is the no-effect control and ±100 the full control effect
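Cytotoxicity counterscreen: CellTiter-Fluor fluorescence was measured in A549 ARE_Fluc cells after 18-24 h of compound exposure in a concentration series. The subsequent BugLite luminescent read reports ARE-luciferase activity.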
Starred values were filed as active, the others as inactive; ? = inconclusive; . = not tested or not shown; [ ] = remark or other dose. Unless noted, the call rests on the fitted dose curve; in most records, active means well fitted curve in the direction sought with a large enough effect; inconclusive means small, poorly fitted or top-dose-only effect, or another doubt; inactive means no such curve, though single readings can be large; an effect the other way counts as inactive or inconclusive.

SMILES	Nrf2 activator	LDHA block	IDH1 R132H inh	Nrf2 inh	12-LOX inh	A549 tox
Cc1ccn2c(Nc3ccccc3)c(-c3ccccn3)nc2c1	0%	9	-2%	26µM*	-2%	?
Nc1c(-c2ccccc2)c(CSc2nc3ccccc3[nH]2)nn1-c1ccc(Cl)cc1	0%	-8	-5%	?	14%	?
O=C(CSc1n[nH]c(-c2ccncc2)n1)Nc1cccc(C(F)(F)F)c1	.	12	.	.	?	.
CCOC(=O)Cc1csc(-n2sc3ccccc3c2=O)n1	11%	-7	3%	14%	?	1%
COc1ccc(NC(=O)c2cnn(-c3ccc(F)cc3F)c2C2CCN(C(=O)OC(C)(C)C)CC2)cc1Cl	3%	7	-4%	?	-25%	-23%
Cc1ccc(NC(=O)c2cnc(N3CCN(c4ccccn4)CC3)c3ccccc23)c(Br)c1	-1%	-3	3%	15µM*	12%	-12%
O=C(CSc1nc2ccccc2n1CCc1ccccc1)c1ccc(O)c(O)c1	4%	6	1%	6%	25µM*	0%
COc1ccc(-n2nc3c(N4CCCC(C(=O)NCc5ccccc5C)C4)nnc(C)c3c2C)cc1 (stereo not drawn)	-3%	-7	4%	21µM*	-28%	18µM*
Cc1cccc(N2CCN(C(=O)C3CCCN(S(=O)(=O)c4ccc(Br)s4)C3)CC2)c1C (stereo not drawn)	-1%	-6	-5%	10µM*	-3%	-6%
Cc1sc(/N=C/c2ccc(Br)cc2)c(C#N)c1C	.	4	.	.	18µM*	.
CCOC(=O)c1ccc(N2C(=O)c3[nH]nc(-c4ccc(C)cc4)c3C2c2ccc(O)c(OCC)c2)cc1 (stereo not drawn)	13%	-1	-12%	21µM*	-8%	-10%
Cc1ccc(-n2nc(C)c3c2C(Br)C(C)(C)CC3=O)nc1 (stereo not drawn)	12%	8	3%	7.3µM*	-27%	-14%
Cc1ccc(NS(=O)(=O)c2cccc(Cl)c2Cl)cc1S(=O)(=O)N1CCOCC1	.	3	.	.	?	.
CCOC(=O)/C(=C\C=C\c1ccccc1)NC(=O)c1ccccc1	6%	-6	1%	9.2µM*	?	-15%
COCCNC(=S)N/N=C(\C)c1ccc(Cl)c(Cl)c1Cl	7%	-6	2%	8%	40µM*	7%
O=C(NC1CCCCC1)C(c1cccnc1)N(C(=O)CCl)c1ccc(F)cc1 (stereo not drawn)	?	-8	-1%	18µM*	?	-21%
Cc1ccoc1C(=O)Nc1ccc(CC(=O)O)cc1	-2%	2	3%	1µM*	0%	-8%
Cc1ccc(C(=O)NCc2ccco2)cc1S(=O)(=O)Nc1cccc(Cl)c1	3%	-3	-2%	23µM*	-23%	-12%
COc1cccc(CNC(=O)CN2C(=O)C(C)=C(c3ccc(C)c(C)c3)S2(=O)=O)c1	.	-9	.	.	?	.
O=C(CSc1nc2cc([N+](=O)[O-])ccc2o1)Nc1ccc(F)cc1	.	0	.	.	?	.
O=C(Nc1ccc(F)cc1)c1cc(S(=O)(=O)Nc2ccc(F)cc2)cs1	3%	-1	3%	18µM*	-13%	?
CCOC(=O)N1CCN(Cc2nc3c(c(=O)[nH]c(=O)n3C)n2CC(C)C)CC1	.	-8	.	.	-7%	.
CCOC(=O)N1CCN(CC(=O)Nc2cc(OCC)ccc2OCC)CC1	0%	-18	8%	11%	1.6µM*	1%
Cc1ccc(NC(=S)NNc2ccc([N+](=O)[O-])cc2S(=O)(=O)Nc2ccccc2C(=O)O)cc1C	?	14	-3%	4%	10µM*	-10%
Cc1ccc(S(=O)(=O)N2CCOCC2)cc1C(=O)Nc1nc(-c2ccccn2)cs1	1%	17	2%	9.2µM*	?	-12%
SMILES	Nrf2 activator	LDHA block	IDH1 R132H inh	Nrf2 inh	12-LOX inh	A549 tox
NS(=O)(=O)c1ccc(N=Nc2c[nH]c(=O)c(O)c2)cc1	24%	50	22%	-21%	0%	23µM*
CSc1ccc(-c2cc(=O)c3ccccc3o2)cc1	2.8µM*	-4	17%	?	4%	9%[1.84 µM]
CN(C)C(CNC(=O)c1ccc(Br)o1)c1ccccc1 (stereo not drawn)	.	5	.	.	?	.
CC(=O)Nc1ccc(S(=O)(=O)NCC2CCC(C(=O)NCc3ccccc3Cl)CC2)cc1 (stereo not drawn)	0%	-8	24%	.	?	8%
CCCC(C)NC(=O)c1cccs1 (stereo not drawn)	.	-4	.	.	-11%	.
Cc1nn(Cc2ccc(Cl)cc2Cl)c(C)c1NS(=O)(=O)c1c(C)nn(C(F)F)c1C	.	-25	.	.	-26%	.
COc1ccc(C(=O)CCC(=O)OCC(=O)c2ccc(Cl)c(Cl)c2)cc1	.	11	.	.	?	.
Cc1oc(-c2ccccc2)nc1C(=O)Nc1nc(CC(N)=O)cs1	.	-24	.	.	-5%	.
O=C(NC(=S)Nc1cc(Cl)ccc1Cl)c1ccco1	11µM*	-1	17%	.	5%	.
COc1cc(OC)cc(-c2cc3nc(C)c(CCC(=O)NCCc4cccc(C)c4)c(C)n3n2)c1	-3%	-8	1%	10µM*	0%	-6%
COc1ccc(N2CSC3=C(C#N)C(c4cccc(OC)c4OC)CC(=O)N3C2)cc1 (stereo not drawn)	4%	13	10%	11%	11µM*	-2%
CCn1cc(-c2cc(C(=O)O)c3ccccc3n2)cn1	4%	1	3%	18µM*	-6%	-4%
COc1ccc(N=Nc2nc(-c3ccccc3)c(-c3ccccc3)[nH]2)cc1	6%	2	3%	-20%	?	?
CCOc1ccc(/C=C/[N+](=O)[O-])c2ccccc12	9%	3	-11%	26µM*	.	?
CNc1nc(-c2c[nH]c3ccccc23)cs1	16%	9	-3%	2%	?	-7%
Cc1cc(C)c(NC(=O)CSC2CCCC2)c(Cl)c1	.	0	.	.	-6%	.
COCCCNC(C(=O)O)c1cn(CC(=O)O)c2ccc(OC)cc12 (stereo not drawn)	.	1	.	.	?	.
Cc1cccc(N2CCN(S(=O)(=O)c3ccc4c(c3)NC(=O)C(C)S4)CC2)c1C (stereo not drawn)	-1%	-1	-2%	-28%	-9%	-6%
CN(Cc1ccc(C(=O)NCC(F)(F)F)cc1)C(=O)C1CCCN(C(=O)c2ccc(Cl)cc2)C1 (stereo not drawn)	.	-3	.	.	?	.

Source: PubChem (National Center for Advancing Translational Sciences (NCATS))
